An excerpt weighted towards active compounds, which were near 18% of everything screened.
TDP1 cell CPT – growth inhibition of DT40 Tdp1-/-;hTDP1 cells with camptothecin (screen for TDP1 inhibitors). 420,000 tested, 12% active. chicken DT40 Tdp1-/-;hTDP1 cells + 20 nM CPT, ATP luminescence, 48 h. AID 686979. Potency, µM (highest dose often 46.2 µM), for inactives: at the top dose activity change, negative = growth inhibition, usual class: inhibitors; note: potency is the fitted concentration of half-maximal effect; nearly all actives have a fitted effect of over 55% in size
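Cell growth measured by CellTiter-Glo luminescence after a minimum 48 h, 37 C compound exposure with 20 nM CPT in Tdp1-knockout DT40 cells stably expressing hTDP1, seeded 400/well; qHTS titration format.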
IL1B secr inh – inhibitors of inflammasome signaling (IL-1 beta secretion); THP-1 LPS/ATP IL-1B secretion, AlphaLISA, 16 h; active compounds read low; activity change, % at 57.5 µM; 360,000 tested, 4.7% active; in the data active = activity change below about -50%; inconclusive = mostly about -30% to -49%
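Secreted IL-1B measured by AlphaLISA bead assay after 16 h compound exposure of THP-1 cells; compounds (final up to 57.5 uM) added 1 h before LPS (250 ng/mL) and ATP (1.25 mM) stimulation; lower signal means less secretion.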
Gal4-VP16 FLuc – counter-screen for ROR gamma inhibitors: Gal4-VP16 reporter; AID 2546; Potency, µM (titrated, usually from 53.6 µM), for the others: top-dose activity, negative = inhibition, usual class: inhibitors; Drosophila S2 Gal4-VP16 UAS-luciferase, luminescence, 20 h; 310,000 tested, 3.5% active;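 note: Gal4-VP16 expression switched on by copper sulfate through the metallothionein promoter; potency is the fitted concentration of half-maximal effect; nearly all actives have a fitted effect of over 50% in size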
TDP1 cell noCPT – qHTS for Inhibitors of human tyrosyl-DNA phosphodiesterase 1 (TDP1): qHTS in cells in absence of CPT. AID 686978, 2013. 420,000 tested, 15% active. DT40 Tdp1-/- hTDP1 cells, no CPT, ATP luminescence, 48 h. Potency, µM (top dose mostly 46.2 µM), without a hit: at the highest dose activity change, negative = growth inhibition, usual class: inhibitors; note: potency is the fitted concentration of half-maximal effect; nearly all actives have a fitted effect of over 55% in size
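Growth kinetics read by CellTiter-Glo luminescence after ≥48 hr at 37 °C. Cells: DT40 Tdp1-/- stably carrying human TDP1, 400 per well, compound exposure in the absence of CPT (DMSO vehicle).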
LDHA block – inhibitors of human lactate dehydrogenase A; purified LDHA, NADH/diaphorase-resazurin fluorescence; active compounds read low; activity change, % (values are at about 110 or 230 µM); 480,000 tested, 0.15% active; in the data active = activity change below about -30%; inconclusive = mostly about -25% to -30%;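 note: plate controls were DMSO wells for no effect and wells without enzyme for full effect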
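Human LDH5 (2 nM) was incubated with 0.06 mM NADH and 0.2 mM pyruvate for 5 min at room temperature in Tris pH 7.4. Remaining NADH was coupled through diaphorase/resazurin, and resorufin fluorescence was read at 0 and 20 min.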
RORgamma inh – ROR gamma (mouse) transcription inhibition | AID 2551 | Potency, µM (series often up to 53.6 µM), for inactives: at the highest dose activity change, negative = inhibition, hits mostly inhibitors | 310,000 tested, 5.4% active | Drosophila S2 Gal4-RORgamma UAS-luciferase reporter, 20 h; note: potency is the fitted concentration of half-maximal effect; nearly all actives have a fitted effect of over 60% in size
Target sequence (P51450 whole entry, looked up, the tested form may be a part): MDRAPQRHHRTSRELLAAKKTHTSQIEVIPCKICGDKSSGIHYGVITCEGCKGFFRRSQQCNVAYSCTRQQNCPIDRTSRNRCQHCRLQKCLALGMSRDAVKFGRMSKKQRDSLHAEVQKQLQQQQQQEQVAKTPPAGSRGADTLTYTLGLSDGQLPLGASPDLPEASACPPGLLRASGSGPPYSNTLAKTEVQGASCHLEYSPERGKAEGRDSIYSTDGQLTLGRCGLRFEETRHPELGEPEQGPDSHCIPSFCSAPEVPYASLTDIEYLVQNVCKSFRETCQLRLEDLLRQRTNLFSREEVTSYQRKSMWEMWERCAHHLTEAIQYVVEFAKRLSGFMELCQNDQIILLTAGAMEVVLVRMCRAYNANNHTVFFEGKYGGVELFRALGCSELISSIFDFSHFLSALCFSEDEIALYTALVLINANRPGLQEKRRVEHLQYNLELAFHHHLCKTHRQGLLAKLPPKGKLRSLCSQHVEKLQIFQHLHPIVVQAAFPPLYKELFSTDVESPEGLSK
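Compounds are pin-transferred onto Drosophila Schneider cells expressing a copper-inducible Gal4–ROR gamma transactivation domain fusion. After 1 hr, copper sulfate is added to 700 uM final; luciferase is read 20 hr later.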
Active calls of the source: *; ? = inconclusive; . = no result given; [ ] = another dose, or the depositor's remark. Unless noted, calls come from the whole dose curve; as a rule, active = well fitted curve in the direction sought with a large enough effect; inconclusive = small, poorly fitted or top-dose-only effect, or another doubt; inactive = no such curve, though single readings can be large; an effect the other way counts as inactive or inconclusive. Unless noted, % is set by controls: 0 for no effect and ±100 for the full control effect.

SMILES	TDP1 cell CPT	IL1B secr inh	Gal4-VP16 FLuc	TDP1 cell noCPT	LDHA block	RORgamma inh
N#CCN(CC#N)C(=O)Cc1cccs1	.	.	.	.	-11.0	.
CCOC(=O)c1c(NC(=O)CSc2nnc(-c3ccccc3C)n2C)sc(C(C)=O)c1C	18.4µM*	?	2.0%	11.6µM*	-1.5	7.6%
CC(C)C(C)NC(=O)c1ccc(CNC(=O)OC(C)(C)C)cc1 (stereo not drawn)	.	.	.	.	2.5	.
Cc1c(C)n(Cc2ccc(Cl)cc2)c2ccc(C(=O)NCCN3CCOCC3)cc12	?	0.0	3.1%	?	-1.2	-22.0%
CC(CN1CC(=O)NC(=O)C1)N1CC(=O)NC(=O)C1 (stereo not drawn)	?	0.8	-0.4%	?	-5.0	-17.7%[10 µM]
Cc1ccc(CNC(=O)c2ccc(CSCc3c(F)cccc3Cl)o2)cc1	-29.8%	.	.	-14.3%	-2.2	.
COc1ccc2nc(Nc3ccccc3)sc2c1	-0.7%	-66.9*	-11.3%	?	-4.4	?
O=C(/C=C/c1ccc([N+](=O)[O-])cc1)NCc1cccnc1	-15.6%	-2.0	20.3%	-11.0%	-0.4	19.1%
CCc1cccc(C)c1NC(=O)Cc1nn(C)c(=O)c2ccccc12	.	.	.	.	0.7	.
Cc1ccccc1Cn1c(SCc2ccc(C(=O)NCc3cccs3)cc2)nc2ccncc21	20.6µM*	.	.	18.4µM*	3.3	.
c1ccc(CN2CCC(Nc3nc(-c4ccccc4)nc4ccccc34)CC2)cc1	10.8%	-52.0*	-3.3%	?	-5.8	-39.3%
O=c1cc(-c2cccnc2)oc2c1ccc1ccccc12	?	.	-2.6%	23.1µM*	1.8	-10.7%
CN(c1ccc(C(=O)Nc2ccccc2Sc2ccccc2)cc1)S(C)(=O)=O	?	-9.4	-7.0%	20.6µM*	-2.0	27.2%
CCC(C)C(=O)N1CCCCC1CC (stereo not drawn)	.	.	.	.	8.1	.
O=C(Nc1ccc2oc(C3CC3)nc2c1)c1ccc(=O)[nH]n1	.	.	.	.	6.6	.
CCC(C)NC(=O)N(C)C1CCN(c2ccc(Cl)cc2)CC1 (stereo not drawn)	.	.	.	.	-2.5	.
CCn1cc2nc(SCC(=O)Nc3ccc(OC)cc3OC)n(Cc3ccc(Cl)cc3)c(=O)c2n1	20.6µM*	.	.	18.4µM*	-12.5	.
COc1ccc(NC(=O)c2oc3ccccc3c2NC(=O)c2cc(=O)c3ccccc3o2)cc1	?	.	.	?	-4.2	.
C=C(C)COc1ccc2c(C)c(CC(=O)NCc3ccc4c(c3)OCO4)c(=O)oc2c1	.	.	.	.	13.1	.
Cc1ccccc1CNC(=O)c1cccc(NC(=O)N2CCSc3ncccc32)c1	18.4µM*	.	.	16.4µM*	-8.1	.
Cc1cccn2c(=O)c3cc(C(=O)NC(C)c4ccccc4)c(=N)n(CCOCCO)c3nc12 (stereo not drawn)	23.1µM*	.	.	25.9µM*	-9.1	.
Fc1ccccc1CNCCOc1ccccn1	.	.	.	.	-1.8	.
CCOc1ccc(NC(=O)CC2Nc3ccccc3NC2=O)cc1 (stereo not drawn)	-4.6%	-7.6	-6.7%	6.5%	-1.6	2.7%
COC(=O)c1ccc(NC(=O)N2CCc3c([nH]c4ccccc34)C2c2ccc(C)cc2)cc1 (stereo not drawn)	?	.	.	5.8µM*	-1.7	.
CCOC(=O)c1scc(-c2ccc(C)cc2)c1S(=O)(=O)Nc1ccc(OC)c(Cl)c1	16.4µM*	.	.	14.6µM*	-2.0	.
SMILES	TDP1 cell CPT	IL1B secr inh	Gal4-VP16 FLuc	TDP1 cell noCPT	LDHA block	RORgamma inh
CCCn1c2ccccc2c2cnn(CC(=O)NCCc3ccc(S(N)(=O)=O)cc3)c(=O)c21	?	.	.	?	-8.8	.
CCc1ccc(-c2cc(-c3n[nH]c(=S)n3CC)c3ccccc3n2)cc1	.	.	-22.8%	.	.	2µM*
Cc1cc2oc3cc(NCCC4CCCN4C)ccc3c(=O)c2cc1C (stereo not drawn)	8.2µM*	-85.3*	.	5.8µM*	0.3	.
COc1ccc(-c2nc(NC(=O)C3=NN(c4cccc(C)c4)C(=O)CC3)sc2C)cc1	23.1µM*	40.0	4.6%	?	-6.7	-17.6%
COc1ccc(N(CC(=O)Nc2cc(C)ccc2C)S(=O)(=O)c2c(C)nn(C)c2C)cc1	?	20.1	5.1%	25.9µM*	-10.1	14.6%
COC(=O)CNC(=O)c1cc(-c2ccccc2)nc2ccccc12	.	.	.	.	-10.9	.
Cc1cc(NC(=O)CCC(=O)N(CCC(C)C)C(C(=O)NCC2CCCO2)c2ccccc2C)no1 (stereo not drawn)	-11.0%	-57.5*	3.7%	?	-4.5	16.5%
CCN(Cc1cccs1)Cc1cc(=O)oc2cc(C)c(C)cc12	.	.	.	.	1.2	.
COc1ccc(CCNC(=O)CCCCCN2C(=O)[C@@H]3Cc4ccccc4CN3C2=O)cc1OC	20.6µM*	24.2	-2.1%	?	-8.0	7.2%
COc1ccc(CN(C)C(=O)c2cccc(NS(=O)(=O)c3ccccc3)c2)c(OC)c1	-27.3%	-15.4	3.6%	0.4%	-3.8	4.2%
CCCC(=O)OC1CC(C)N(C(=O)c2ccccc2)c2ccc(C)cc21 (stereo not drawn)	?	2.6	-10.6%	23.1µM*	-2.6	-0.4%
O=C(Oc1cccc(OC(=O)c2ccc(Cl)cc2Cl)c1)c1ccc(Cl)cc1Cl	.	.	.	.	-11.8	.
Cc1nc(NCc2ccco2)c2cn[nH]c2n1	-9.5%	27.6	.	?	-5.7	.
COCC(C)NC(=O)c1cc(-c2ccccc2Cl)nc2ccccc12 (stereo not drawn)	.	.	.	.	2.8	.
Cc1cc2cc(CCNC(=O)c3ccc(C)c([N+](=O)[O-])c3)c(=O)[nH]c2cc1C	?	-3.6	-10.9%	13µM*	6.0	?
COCc1nnc(NC(=O)CCS(=O)(=O)c2ccccc2)s1	10.3µM*	-97.4*	-14.0%	16.4µM*	-9.2	-1.5%
Nc1nc2c(F)cccc2s1	-3.3%	27.9	-4.2%	1.9%	-3.5	20.9%
COc1cccc(C2c3cc4c(cc3OC(NNC(N)=O)C2C)OCO4)c1O (stereo not drawn)	4.61µM*	32.8	.	4.11µM*	0.6	.
CCCCNC(=S)N1CCN(C(c2ccccc2)c2ccccc2)CC1	?	11.6	?	?	-9.6	3.16µM*
C=CCn1c(SCC(=O)Nc2ccc(-c3nc4ccc(C)cc4s3)cc2)nnc1-c1ccncc1	-5.6%	15.3	5.5%	-6.3%	0.2	8.1%
CCCC(=O)N1c2nc(C(C)C)nn2C2(CCCCC2)[C@@H]2CCCC[C@@H]21	10.3µM*	.	.	9.2µM*	-9.7	.
COC(=O)c1[nH]c2ccc(Br)cc2c1NC(=O)CN1CCCc2ccccc21	20.6µM*	-52.9*	-0.1%	18.4µM*	0.3	41.3%
Cc1ccccc1NS(=O)(=O)c1ccc(C(=O)N2CCN(c3ccccn3)CC2)cc1	?	-3.6	?	14.6µM*	-3.7	33.0%
CSc1cccc(NC(=S)N(CCN(C)C)C(C)c2ccccn2)c1 (stereo not drawn)	-29.2%	-23.2	?	-27.7%	-2.9	17.8µM*
Cc1ccc(SCc2cc(=O)oc3c(C)c(O)ccc23)cc1	.	.	.	.	0.3	.

Screens as filed in PubChem.
